Results taken from article PMC10812921, “Transcriptional Coactivator BOB1 (OBF1, OCA-B) Modulates the Specificity of DNA Recognition by the POU-Domain Factors OCT1 and OCT2 in a Monomeric Configuration”.

Key:
POU1 (OCT1 POU domain) = POU1 (OCT1 POU domain) (human, UniProt P14859 260-458); test: EMSA-SELEX-seq; no BOB1; 20 mM Tris-HCl pH 7.6, 140 mM NaCl, 10% glycerol, 0.5 mM EDTA, 0.05% Triton X-100, 0.1 mg/mL BSA, 0.1 mg/mL poly(dI-dC), 5 mM DTT, room temperature, 20 min; high values mean tight binding; conditions: protein: recombinant; dsDNA, one strand shown
Summary of the method: (§1)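 After expression in E. coli BL21, tagged POU-domain proteins were purified under denaturing conditions and then renatured. Each binding reaction held 30 ng protein and 300 ng of a PCR-amplified double-stranded random 35-nt library in 20 μL Tris–HCl pH 7.6 binding buffer, with or without 28 ng coactivator protein, for 20 min at RT. Bands holding complexes were cut from native 6% PAGE, eluted and PCR-amplified across four rounds, and the output was Illumina-sequenced. The value given for binding preference is the share, in percent, of sequenced 8-mers fitting a motif pattern.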

POU2 (OCT2 POU domain) = molecular target: T1, POU2 (OCT2 POU domain) (human, UniProt P09086 175-386); test: as above; conditions: protein: recombinant; dsDNA, one strand shown
T1 sequence: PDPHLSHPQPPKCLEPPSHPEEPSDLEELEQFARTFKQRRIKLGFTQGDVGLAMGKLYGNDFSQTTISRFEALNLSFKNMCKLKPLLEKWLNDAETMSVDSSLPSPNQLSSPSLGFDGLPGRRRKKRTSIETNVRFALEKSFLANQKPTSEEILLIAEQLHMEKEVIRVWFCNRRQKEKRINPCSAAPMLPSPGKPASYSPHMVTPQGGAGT
Summary of the method: as §1

[1] = molecular target: POU1 (OCT1 POU domain);BOB1 (OBF1, OCA-B) (human;human, UniProt P14859;Q16633 260-458;1-256, |); test: EMSA-SELEX-seq; with BOB1 (ternary complex band); 20 mM Tris-HCl pH 7.6, 140 mM NaCl, 10% glycerol, 0.5 mM EDTA, 0.05% Triton X-100, 0.1 mg/mL BSA, 0.1 mg/mL poly(dI-dC), 5 mM DTT, room temperature, 20 min; high values mean tight binding; conditions: protein: recombinant;recombinant; copies: 1;1; dsDNA, one strand shown
Summary of the method: as §1

[2] = molecular target: T2, POU2 (OCT2 POU domain);BOB1 (OBF1, OCA-B) (human;human, UniProt P09086;Q16633 175-386;1-256, |); test: as above; conditions: protein: recombinant;recombinant; copies: 1;1; dsDNA, one strand shown
T2 sequence 1: T1 sequence
T2 sequence 2: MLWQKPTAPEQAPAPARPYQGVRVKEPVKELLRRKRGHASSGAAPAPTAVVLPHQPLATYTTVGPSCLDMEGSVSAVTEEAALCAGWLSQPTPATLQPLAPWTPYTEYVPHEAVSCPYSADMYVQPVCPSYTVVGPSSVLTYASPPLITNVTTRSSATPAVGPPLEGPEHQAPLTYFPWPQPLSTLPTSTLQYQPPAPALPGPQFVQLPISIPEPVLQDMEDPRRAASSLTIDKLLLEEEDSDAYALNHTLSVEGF
Summary of the method: as §1

POU1 (OCT1 POU domain), sequence (P14859 260-458): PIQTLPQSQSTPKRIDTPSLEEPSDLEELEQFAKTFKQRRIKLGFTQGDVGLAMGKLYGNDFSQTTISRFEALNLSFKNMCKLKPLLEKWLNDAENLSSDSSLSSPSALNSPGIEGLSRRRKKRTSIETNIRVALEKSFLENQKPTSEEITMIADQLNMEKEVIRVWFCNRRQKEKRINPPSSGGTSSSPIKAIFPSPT

Row | Sequence | binding signal (POU1 (OCT1 POU domain)) | binding signal (POU2 (OCT2 POU domain)) | binding signal [1] | binding signal [2]
1 | ACGACAAG | 0.0175 % of ANNNNAAN 8-mers | 0.023 % of ANNNNAAN 8-mers | 0.0215 % of ANNNNAAN 8-mers | 0.0231 % of ANNNNAAN 8-mers
2 | ACTAGAAC | 0.016 % of ANNNNAAN 8-mers | 0.0207 % of ANNNNAAN 8-mers | 0.0144 % of ANNNNAAN 8-mers | 0.0149 % of ANNNNAAN 8-mers
3 | AGAAAAAC | 0.04 % of ANNNNAAN 8-mers | 0.0368 % of ANNNNAAN 8-mers | 0.0519 % of ANNNNAAN 8-mers | 0.0396 % of ANNNNAAN 8-mers
4 | ACACGAAT | 0.0347 % of ANNNNAAN 8-mers | 0.0575 % of ANNNNAAN 8-mers | 0.0379 % of ANNNNAAN 8-mers | 0.0438 % of ANNNNAAN 8-mers
5 | ATGTTAAC | 0.0645 % of ANNNNAAN 8-mers | 0.0938 % of ANNNNAAN 8-mers | 0.0578 % of ANNNNAAN 8-mers | 0.0586 % of ANNNNAAN 8-mers
6 | AAACTAAT | 0.104 % of ANNNNAAN 8-mers | 0.129 % of ANNNNAAN 8-mers | 0.0808 % of ANNNNAAN 8-mers | 0.0925 % of ANNNNAAN 8-mers
7 | AGTTCAAC | 0.0229 % of ANNNNAAN 8-mers | 0.0173 % of ANNNNAAN 8-mers | 0.0246 % of ANNNNAAN 8-mers | 0.0173 % of ANNNNAAN 8-mers
8 | ATGTGAAG | 0.0484 % of ANNNNAAN 8-mers | 0.0627 % of ANNNNAAN 8-mers | 0.046 % of ANNNNAAN 8-mers | 0.0429 % of ANNNNAAN 8-mers
9 | AGTCGAAG | 0.0305 % of ANNNNAAN 8-mers | 0.0357 % of ANNNNAAN 8-mers | 0.023 % of ANNNNAAN 8-mers | 0.0347 % of ANNNNAAN 8-mers
10 | AATCTAAT | 0.116 % of ANNNNAAN 8-mers | 0.143 % of ANNNNAAN 8-mers | 0.0972 % of ANNNNAAN 8-mers | 0.0949 % of ANNNNAAN 8-mers
11 | ATGTGAAA | 0.0671 % of ANNNNAAN 8-mers | 0.0748 % of ANNNNAAN 8-mers | 0.0687 % of ANNNNAAN 8-mers | 0.0718 % of ANNNNAAN 8-mers
12 | AGAGGAAC | 0.0229 % of ANNNNAAN 8-mers | 0.0339 % of ANNNNAAN 8-mers | 0.0234 % of ANNNNAAN 8-mers | 0.0264 % of ANNNNAAN 8-mers
13 | ACAATAAT | 0.0778 % of ANNNNAAN 8-mers | 0.0978 % of ANNNNAAN 8-mers | 0.0515 % of ANNNNAAN 8-mers | 0.0528 % of ANNNNAAN 8-mers
14 | ACTCCAAA | 0.0259 % of ANNNNAAN 8-mers | 0.0219 % of ANNNNAAN 8-mers | 0.0277 % of ANNNNAAN 8-mers | 0.0149 % of ANNNNAAN 8-mers
15 | AAAGGAAA | 0.103 % of ANNNNAAN 8-mers | 0.0903 % of ANNNNAAN 8-mers | 0.144 % of ANNNNAAN 8-mers | 0.0933 % of ANNNNAAN 8-mers
16 | AAAAGAAA | 0.106 % of ANNNNAAN 8-mers | 0.084 % of ANNNNAAN 8-mers | 0.119 % of ANNNNAAN 8-mers | 0.0702 % of ANNNNAAN 8-mers
17 | AATTGAAA | 0.113 % of ANNNNAAN 8-mers | 0.131 % of ANNNNAAN 8-mers | 0.114 % of ANNNNAAN 8-mers | 0.0817 % of ANNNNAAN 8-mers
18 | AGAGAAAG | 0.0442 % of ANNNNAAN 8-mers | 0.0501 % of ANNNNAAN 8-mers | 0.0375 % of ANNNNAAN 8-mers | 0.038 % of ANNNNAAN 8-mers
19 | AACCAAAT | 0.166 % of ANNNNAAN 8-mers | 0.121 % of ANNNNAAN 8-mers | 0.257 % of ANNNNAAN 8-mers | 0.18 % of ANNNNAAN 8-mers
20 | ATCTTAAG | 0.0461 % of ANNNNAAN 8-mers | 0.0541 % of ANNNNAAN 8-mers | 0.0503 % of ANNNNAAN 8-mers | 0.0438 % of ANNNNAAN 8-mers
21 | ACTCGAAT | 0.0484 % of ANNNNAAN 8-mers | 0.0518 % of ANNNNAAN 8-mers | 0.0402 % of ANNNNAAN 8-mers | 0.0504 % of ANNNNAAN 8-mers
22 | AACGAAAA | 0.0522 % of ANNNNAAN 8-mers | 0.0529 % of ANNNNAAN 8-mers | 0.0597 % of ANNNNAAN 8-mers | 0.0462 % of ANNNNAAN 8-mers
23 | AGGGAAAC | 0.0648 % of ANNNNAAN 8-mers | 0.0518 % of ANNNNAAN 8-mers | 0.0991 % of ANNNNAAN 8-mers | 0.0413 % of ANNNNAAN 8-mers
24 | AGGTAAAG | 0.0801 % of ANNNNAAN 8-mers | 0.0708 % of ANNNNAAN 8-mers | 0.116 % of ANNNNAAN 8-mers | 0.071 % of ANNNNAAN 8-mers
25 | ACTGAAAG | 0.0172 % of ANNNNAAN 8-mers | 0.0196 % of ANNNNAAN 8-mers | 0.0273 % of ANNNNAAN 8-mers | 0.0231 % of ANNNNAAN 8-mers
26 | ACGTTAAT | 0.112 % of ANNNNAAN 8-mers | 0.163 % of ANNNNAAN 8-mers | 0.073 % of ANNNNAAN 8-mers | 0.102 % of ANNNNAAN 8-mers
27 | AGTTCAAG | 0.0297 % of ANNNNAAN 8-mers | 0.0276 % of ANNNNAAN 8-mers | 0.0359 % of ANNNNAAN 8-mers | 0.0314 % of ANNNNAAN 8-mers
28 | ATCTGAAT | 0.201 % of ANNNNAAN 8-mers | 0.232 % of ANNNNAAN 8-mers | 0.102 % of ANNNNAAN 8-mers | 0.126 % of ANNNNAAN 8-mers
29 | ATAGAAAT | 0.0782 % of ANNNNAAN 8-mers | 0.0961 % of ANNNNAAN 8-mers | 0.0878 % of ANNNNAAN 8-mers | 0.0892 % of ANNNNAAN 8-mers
30 | AACCGAAA | 0.0271 % of ANNNNAAN 8-mers | 0.0293 % of ANNNNAAN 8-mers | 0.0265 % of ANNNNAAN 8-mers | 0.0256 % of ANNNNAAN 8-mers
